Assay [1] can be described thus: rapamycin-like changes in RPL19A-GFP expression – cell-based, S. cerevisiae, multiplex flow cytometry, primary screen (AID 1862; in the data active = percent of DMSO control GFP below about 86%;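 also: lower values mimic rapamycin by blocking the RPL19A rise seen in DMSO cells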). The note with it: S. cerevisiae RPL19A-GFP strain, flow cytometry fluorescence, 3 h; at 10 µM; stronger effect = lower value. In general terms: In flow cytometry, cells or beads pass a laser one at a time.
Assay [2] can be described thus: TOR pathway GLN3 branch reporter MEP2-GFP changes – S. cerevisiae, multiplex flow cytometry, primary screen (AID 1867;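 active = GFP response, as percent of the DMSO control, above the screen-wide mean plus 3 SD, about 139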;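 also: median GFP channel fluorescence of barcode-gated MEP2-GFP cells measured by flow cytometry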). The note with it: S. cerevisiae MEP2-GFP strain, 3 h, at 10 µM, stronger effect = higher value, 100% means same as DMSO wells.
The nature of assay [3]: TOR pathway RTG branch CIT2 reporter changes – S. cerevisiae, GFP fusion, multiplex flow cytometry, primary screen (AID 1870;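 active = percent response above a set limit, the screen-wide mean plus 3 SD, cut at about 130% in these data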;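 also: barcoded CIT2-GFP strain pooled with four other GFP strains with rapamycin as positive control; median GFP fluorescence per well over plate mean of DMSO wells so 100% = DMSO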). The conditions noted are these: S. cerevisiae CIT2-GFP expression, 3 h, at 10 µM, stronger effect = higher value.
A short description of assay [4]: TOR pathway LAP4-GFP level changes – S. cerevisiae, multiplex flow cytometry, primary screen (AID 1873;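 active = GFP signal, as percent of the solvent control, above the screen mean plus 3 SD, about 149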). The note with it: S. cerevisiae LAP4-GFP expression, 3 h, at 10 µM, stronger effect = higher value.
Assay [5] can be described thus: yeast AGP1-GFP level changes, GLN3 branch – cell-based, multiplex flow cytometry, S. cerevisiae, primary screen (AID 1887;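 active = GFP signal above the screen-wide mean plus 3 SD, that is over about 124.5% of the solvent control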;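 also: AGP1-GFP fusion strain of S. cerevisiae within a five-strain barcoded multiplex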). The note with it: 3 h, at 10 µM, stronger effect = higher value.
Assay [6] in a line: reduced mouse 2C T cell binding to pMHC/ICAM-1 vesicles – MLPCN validation set, flow cytometry, LFA-1/ICAM-1 modulator project, pilot screen (AID 2523;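 active = response below a set limit, under 55% cells CD8-positive and vesicle-bound, and CD8 cells' 90th-percentile brightness under 279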;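 as to vesicle binding response: mean PE anti-B7-1 fluorescence of CD8+ cells relative to row control; 100% = QL9-loaded vesicles with DMSO vehicle in the same plate row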). The conditions noted are these: 2C mouse CD8+ T cells, at 7 µM, stronger effect = lower value; double positive events: measured here: CD8+/vesicle+ event percentage.
For assay [7], the target named is Integrin beta-1 (Homo sapiens) + Integrin alpha-4 (Homo sapiens) (UniProt P13612+P05556). Briefly: alpha4beta1 integrin LIBS antibody binding reduction – U937 cells, HUTS-21 mAb, flow cytometry, validation set, VLA-4 allosteric modulator project, pilot screen (AID 2674;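 active = inhibition above 50%, about 3 SD of the validation set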;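 also: antibody binding induced by the VLA-4 ligand LDV present at three times its Kd; 0% = LDV ligand with antibody and no compound and 100% = antibody without LDV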). The conditions noted are these: HUTS-21 LIBS mAb binding, at 6.7 µM, stronger effect = higher value, binding induced by LDV ligand.

Assay [8] can be described thus: calorie-restriction mimetic ROS inhibitors, yeast – validation compound set, pilot screen (AID 2706;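 active = superoxide response below 65% of plate, a cut near 3 SD across the whole screen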;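 also: yeast exposed to compound for one week at 30 degrees C before staining; 100% = mean of all compound wells on the same plate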). The conditions noted are these: S. cerevisiae aging, superoxide DHE fluorescence; at 10 µM; stronger effect = lower value.
For assay [9], the target named is Beta-adrenergic receptor kinase 1 (Homo sapiens) (UniProt P25098). Briefly: GRK2 binders displacing RNA aptamer, biochemical, validation, human GRK2, bead flow cytometry (AID 488806;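 active = aptamer binding inhibition above 30%, about 3 SD of noise from non-fluorescent compounds; inactive = inhibition at or below 30%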). The note with it: bead-bound GRK2, FAM-aptamer displacement, at 10 µM, stronger effect = higher value.
Assay [10] concerns the target Beta-2 adrenergic receptor (Homo sapiens) (UniProt P07550). The experiment in a line: agonist-induced loss of surface beta2AR – cell-based, FAP fluorogen, flow cytometry, validation set, pilot screen (AID 504459;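 active = percent response above 42, roughly 3 SD of non-fluorescent test compounds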;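 also: agonist-driven loss of surface beta2AR via internalization measured by FAP dye flow cytometry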). The note with it: Am2.2-beta2AR cells, at 10 µM, stronger effect = higher value.
The target in assay [11] is AP-2 complex subunit beta (Homo sapiens) (UniProt P63010). The experiment in a line: beta-arrestin/AP2 interaction blockers – biochemical, validation set, GST-AP2 beads, flow cytometry, pilot screen (AID 504541;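 active = inhibition above 54%, about 3 SD of non-fluorescent compounds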;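 also: AP2 carries R879A mutation and is captured from E. coli lysate; bead-bound FITC arrestin peptide fluorescence measuring arrestin peptide binding to AP2; 0% = DMSO wells and 100% = excess unlabeled arrestin peptide control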). The note with it: FITC arrestin peptide, at 10 µM, stronger effect = higher value, AP2 beta2 appendage fragment, R879A mutant.
Assay [12] can be described thus: cytosolic pH regulators acting via V-ATPase – S. cerevisiae, pHLuorin, HTS validation (AID 504600; in the data active = response above about 15%;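 also: plate controls were DMSO for no effect and reference compound for full effect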). The conditions noted are these: V-ATPase proton transport, at 10 µM, stronger effect = higher value.
For assay [13], the system named is anti-desmoglein-3 scFv antibody binding to human DSG3. The experiment in a line: blockers of pathogenic pemphigus antibody–desmoglein-3 binding – biochemical, validation compound set, bead-based, flow cytometry, pilot screen (AID 588368;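 active = binding below the plate cutoff, the plate median minus 3 SD, with a reading above zero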;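 also: signal is the median channel fluorescence of bead-bound GFP antibody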). The conditions noted are these: Protein G beads, DSG3-Fc, scFv-GFP binding, at 10 µM, stronger effect = lower value.
A short description of assay [14]: Nile Red efflux blockade in pump-expressing yeast – validation compound set, multiplex, phenotypic, pilot screen (AID 588506;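 active = efflux inhibition above 0.42, the validation set average plus 4 SD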;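 also: Nile Red retained in cells so higher fluorescence means more efflux inhibition; 0 = negative control wells and 1 = enniatin B 25 µM full block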). The conditions noted are these: S. cerevisiae pump-expressing triplex, Nile Red efflux flow cytometry; at 10 µM; stronger effect = higher value; the pumps come from Candida albicans.
Assay [15] deals with ATP-binding cassette sub-family B member 6 (Homo sapiens) (UniProt Q9NP58). The experiment in a line: blockers of ABCB6-driven porphyrin uptake – K562-ABCB6 cells, flow cytometry, validation set, pilot screen (AID 588550;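 active = inhibition above the screen-wide mean plus 3 SD, about 51%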;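 also: 0% = DMSO wells and 100% = benzethonium chloride 70 µM positive control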). The conditions noted are these: K562-ABCB6 porphyrin accumulation, 1 h, at 10 µM, stronger effect = higher value.
Assay [16] can be described thus: AML differentiation inducers, ER-HoxA9 marrow cells – cell-based, GFP/MAC1 double positive, flow cytometry, validation set, primary screen (AID 588685).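 Also: compound exposure lasts four days before antibody staining and flow analysis; 0% = DMSO wells and 100% = 5 µM fulvestrant positive control.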 The note with it: stronger effect = higher value, normalized: vehicle 0, fulvestrant 100.

As a reminder, the inhibition is the change of the read-out against control, counted positive when it falls.

Results filed as inconclusive are left out. Active and inactive are the calls of the source.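 The calls were made as follows, unless noted: active = differentiation response of at least 50%, scaled between solvent and reference control, from cells with both markers; inactive = the rest.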

Beta-2 adrenergic receptor (Homo sapiens), sequence (P07550 whole entry, looked up): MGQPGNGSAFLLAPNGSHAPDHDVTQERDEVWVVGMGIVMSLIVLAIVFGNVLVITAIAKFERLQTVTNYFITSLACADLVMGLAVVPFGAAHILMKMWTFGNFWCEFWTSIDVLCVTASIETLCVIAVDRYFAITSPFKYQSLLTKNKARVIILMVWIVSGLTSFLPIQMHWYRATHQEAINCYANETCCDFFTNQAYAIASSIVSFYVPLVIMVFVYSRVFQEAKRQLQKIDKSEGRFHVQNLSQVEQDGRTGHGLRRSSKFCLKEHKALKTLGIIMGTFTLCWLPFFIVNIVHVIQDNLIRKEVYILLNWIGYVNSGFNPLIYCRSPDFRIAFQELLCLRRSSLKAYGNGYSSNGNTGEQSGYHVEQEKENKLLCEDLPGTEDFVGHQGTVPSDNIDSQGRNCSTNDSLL
AP-2 complex subunit beta (Homo sapiens), sequence (P63010 whole entry, looked up, the tested form may be a part, one chain of several): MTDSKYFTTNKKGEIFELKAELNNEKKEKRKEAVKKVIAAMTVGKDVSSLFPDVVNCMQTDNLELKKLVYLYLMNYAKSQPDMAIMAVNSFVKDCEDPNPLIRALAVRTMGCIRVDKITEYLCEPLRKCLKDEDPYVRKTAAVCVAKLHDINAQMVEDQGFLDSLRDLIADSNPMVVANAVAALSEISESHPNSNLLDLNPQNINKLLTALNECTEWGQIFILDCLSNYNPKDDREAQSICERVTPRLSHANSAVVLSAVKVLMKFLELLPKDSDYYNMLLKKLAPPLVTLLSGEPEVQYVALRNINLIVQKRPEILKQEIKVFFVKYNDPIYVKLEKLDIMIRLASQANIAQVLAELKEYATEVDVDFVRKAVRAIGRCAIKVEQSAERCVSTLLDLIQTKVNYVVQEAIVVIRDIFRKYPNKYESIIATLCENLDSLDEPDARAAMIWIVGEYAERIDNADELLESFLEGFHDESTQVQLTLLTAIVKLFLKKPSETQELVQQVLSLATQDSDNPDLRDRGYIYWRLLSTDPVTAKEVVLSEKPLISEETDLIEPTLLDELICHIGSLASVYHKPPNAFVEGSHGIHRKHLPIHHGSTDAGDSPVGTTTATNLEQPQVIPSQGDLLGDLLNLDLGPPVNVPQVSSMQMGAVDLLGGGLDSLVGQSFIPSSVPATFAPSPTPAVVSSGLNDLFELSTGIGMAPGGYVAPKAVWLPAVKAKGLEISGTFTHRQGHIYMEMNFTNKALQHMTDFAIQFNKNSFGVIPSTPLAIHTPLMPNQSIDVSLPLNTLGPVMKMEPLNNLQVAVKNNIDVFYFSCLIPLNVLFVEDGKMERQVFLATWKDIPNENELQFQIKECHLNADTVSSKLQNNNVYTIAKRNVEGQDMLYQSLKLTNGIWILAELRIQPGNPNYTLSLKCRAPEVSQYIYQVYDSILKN
ATP-binding cassette sub-family B member 6 (Homo sapiens), sequence (Q9NP58 whole entry, looked up): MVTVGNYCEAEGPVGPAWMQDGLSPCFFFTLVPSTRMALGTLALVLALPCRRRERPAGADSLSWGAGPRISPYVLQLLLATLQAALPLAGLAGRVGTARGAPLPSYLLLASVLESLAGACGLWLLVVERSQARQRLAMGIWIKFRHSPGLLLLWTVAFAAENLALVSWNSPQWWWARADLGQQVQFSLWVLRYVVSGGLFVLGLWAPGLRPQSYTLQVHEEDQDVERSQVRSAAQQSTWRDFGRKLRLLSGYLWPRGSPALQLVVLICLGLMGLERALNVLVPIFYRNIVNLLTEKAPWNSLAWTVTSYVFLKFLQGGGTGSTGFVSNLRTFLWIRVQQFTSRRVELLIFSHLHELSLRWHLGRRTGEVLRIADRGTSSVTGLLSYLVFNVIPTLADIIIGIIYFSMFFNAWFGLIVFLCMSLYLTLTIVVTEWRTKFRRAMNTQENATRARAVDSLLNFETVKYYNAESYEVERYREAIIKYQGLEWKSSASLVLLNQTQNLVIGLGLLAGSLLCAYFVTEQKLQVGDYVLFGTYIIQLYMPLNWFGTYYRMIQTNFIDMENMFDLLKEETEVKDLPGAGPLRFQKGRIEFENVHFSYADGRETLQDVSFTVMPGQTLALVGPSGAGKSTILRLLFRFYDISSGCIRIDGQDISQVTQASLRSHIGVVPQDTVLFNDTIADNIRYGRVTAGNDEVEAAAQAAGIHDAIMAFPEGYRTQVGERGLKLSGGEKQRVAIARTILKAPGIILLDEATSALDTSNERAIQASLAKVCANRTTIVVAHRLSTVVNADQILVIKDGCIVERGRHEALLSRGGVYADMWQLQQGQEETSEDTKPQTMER
Beta-adrenergic receptor kinase 1 (Homo sapiens), sequence (P25098 whole entry, looked up): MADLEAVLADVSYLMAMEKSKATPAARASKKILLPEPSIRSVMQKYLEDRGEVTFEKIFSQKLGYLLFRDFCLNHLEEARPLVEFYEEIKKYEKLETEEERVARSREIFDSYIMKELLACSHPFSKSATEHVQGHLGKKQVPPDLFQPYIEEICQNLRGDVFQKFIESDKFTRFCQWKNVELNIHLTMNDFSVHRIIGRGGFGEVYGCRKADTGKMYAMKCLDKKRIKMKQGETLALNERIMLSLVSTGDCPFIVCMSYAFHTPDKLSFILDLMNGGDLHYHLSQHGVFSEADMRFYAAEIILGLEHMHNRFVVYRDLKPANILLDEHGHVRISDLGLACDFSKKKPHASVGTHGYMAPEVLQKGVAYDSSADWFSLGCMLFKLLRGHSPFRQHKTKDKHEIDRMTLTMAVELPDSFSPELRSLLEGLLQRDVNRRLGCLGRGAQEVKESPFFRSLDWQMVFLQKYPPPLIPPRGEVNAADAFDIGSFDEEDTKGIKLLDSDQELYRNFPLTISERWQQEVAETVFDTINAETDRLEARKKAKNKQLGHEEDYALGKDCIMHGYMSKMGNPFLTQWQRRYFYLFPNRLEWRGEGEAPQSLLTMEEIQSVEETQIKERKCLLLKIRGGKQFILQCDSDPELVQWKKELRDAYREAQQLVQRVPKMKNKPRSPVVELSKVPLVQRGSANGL
Integrin beta-1 (Homo sapiens) + Integrin alpha-4 (Homo sapiens), sequence (P05556 whole entry, looked up): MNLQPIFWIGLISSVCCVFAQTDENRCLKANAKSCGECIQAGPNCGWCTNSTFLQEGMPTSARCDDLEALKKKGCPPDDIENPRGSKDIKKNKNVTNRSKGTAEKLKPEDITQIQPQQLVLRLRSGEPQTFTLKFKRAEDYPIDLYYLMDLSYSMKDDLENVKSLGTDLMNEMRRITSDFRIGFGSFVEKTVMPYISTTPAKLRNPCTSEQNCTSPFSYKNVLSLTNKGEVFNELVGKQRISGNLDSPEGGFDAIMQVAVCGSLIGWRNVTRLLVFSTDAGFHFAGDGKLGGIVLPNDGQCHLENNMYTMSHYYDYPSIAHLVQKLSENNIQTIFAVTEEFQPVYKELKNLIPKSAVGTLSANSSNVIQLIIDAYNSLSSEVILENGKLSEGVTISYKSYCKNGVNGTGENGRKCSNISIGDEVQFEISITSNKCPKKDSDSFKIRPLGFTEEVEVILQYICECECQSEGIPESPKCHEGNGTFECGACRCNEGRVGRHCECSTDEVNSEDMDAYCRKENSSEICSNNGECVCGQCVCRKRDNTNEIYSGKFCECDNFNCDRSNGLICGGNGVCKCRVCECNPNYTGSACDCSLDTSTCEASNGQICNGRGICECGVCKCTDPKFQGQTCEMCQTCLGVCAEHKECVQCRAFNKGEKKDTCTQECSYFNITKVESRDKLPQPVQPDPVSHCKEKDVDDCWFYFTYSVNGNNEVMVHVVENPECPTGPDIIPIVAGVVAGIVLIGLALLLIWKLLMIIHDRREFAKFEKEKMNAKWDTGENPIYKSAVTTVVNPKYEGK
Integrin beta-1 (Homo sapiens) + Integrin alpha-4 (Homo sapiens), sequence (P13612 whole entry, looked up): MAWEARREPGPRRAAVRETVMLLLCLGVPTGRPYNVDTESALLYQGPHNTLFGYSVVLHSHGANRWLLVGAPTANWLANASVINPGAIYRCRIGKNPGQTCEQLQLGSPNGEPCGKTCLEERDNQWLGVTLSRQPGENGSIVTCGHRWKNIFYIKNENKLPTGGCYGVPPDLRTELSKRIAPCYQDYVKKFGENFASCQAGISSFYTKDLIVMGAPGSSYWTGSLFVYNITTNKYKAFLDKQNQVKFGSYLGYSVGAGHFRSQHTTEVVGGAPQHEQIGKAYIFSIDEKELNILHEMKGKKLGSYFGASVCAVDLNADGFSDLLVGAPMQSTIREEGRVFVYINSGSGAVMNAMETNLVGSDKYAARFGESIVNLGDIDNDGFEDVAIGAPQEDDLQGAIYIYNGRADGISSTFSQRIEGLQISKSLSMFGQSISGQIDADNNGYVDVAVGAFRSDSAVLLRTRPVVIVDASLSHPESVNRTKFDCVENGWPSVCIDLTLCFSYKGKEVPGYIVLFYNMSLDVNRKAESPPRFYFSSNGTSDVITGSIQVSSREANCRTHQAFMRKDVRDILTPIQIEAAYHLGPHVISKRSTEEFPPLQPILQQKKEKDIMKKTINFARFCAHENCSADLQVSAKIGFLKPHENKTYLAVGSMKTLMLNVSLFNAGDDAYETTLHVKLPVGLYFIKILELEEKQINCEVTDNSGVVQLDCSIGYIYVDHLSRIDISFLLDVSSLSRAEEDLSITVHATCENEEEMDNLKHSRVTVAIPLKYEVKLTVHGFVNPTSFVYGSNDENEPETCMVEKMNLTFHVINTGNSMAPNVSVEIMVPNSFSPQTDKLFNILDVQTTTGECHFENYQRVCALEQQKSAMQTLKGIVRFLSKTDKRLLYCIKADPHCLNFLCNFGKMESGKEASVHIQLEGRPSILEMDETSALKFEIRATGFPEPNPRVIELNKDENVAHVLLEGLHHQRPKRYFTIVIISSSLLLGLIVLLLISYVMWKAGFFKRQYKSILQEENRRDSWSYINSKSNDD

`O=C(O)C1CCN(C(=O)COc2ccc3c4c(c(=O)oc3c2)CCC4)CC1`: in assay [1], the percent of DMSO control GFP was 105% (inactive). The GFP response vs DMSO in assay [2] was 105% (inactive); in [4] it was 112% (inactive). Also, the percent response of DMSO control in assay [3] is 101% (inactive). Besides, in [5], the GFP response, % of DMSO is 110% (inactive). For the same compound, the double positive events in assay [6] worked out at 65.1%. Besides, in assay [6], the vesicle binding response was 420% (inactive). Further, the values for the inhibition in assay [7], in [11] and in assay [15] were 6.55% (inactive), -5% (inactive) and 3% (inactive), respectively. The superoxide response (% of plate) in assay [8] is 105% (inactive). In addition, in assay [9], the aptamer binding inhibition was 1% (inactive). Besides, the response in assay [10] was -31% (inactive); in [12], 1.29% (inactive). For the same compound, the binding (% of control) in assay [13] is 109% (inactive). In addition, in assay [14], the efflux inhibition (fraction of control) was 0 (inactive). For the same compound, the differentiation response in [16] was -1.05% (inactive).

Consider `CC[C@H](C)C(=O)O[C@H]1C[C@@H](C)C=C2C=C[C@H](C)[C@H](CC[C@@H]3C[C@@H](O)CC(=O)O3)[C@H]21`, for which the percent of DMSO control GFP in assay [1] was 107% (inactive). Besides, the GFP response vs DMSO in assay [2] is 108% (inactive); in [4], 97% (inactive). Moreover, the percent response of DMSO control in [3] was 103% (inactive). Besides, the GFP response, % of DMSO in [5] was 95.8% (inactive). Moreover, in assay [6], the double positive events was determined as 64.6%. Further, the vesicle binding response in assay [6] is 126% (inactive). Further, the inhibition in assay [7] was -5.11% (inactive); in assay [11] it was 49.7% (inactive); in [15] it was 0% (inactive). In addition, the superoxide response (% of plate) in assay [8] was 93.1% (inactive). Also, the aptamer binding inhibition in assay [9] was 2% (inactive). For the same compound, the response in assay [10] is 1.87% (inactive); in assay [12], -9.69% (inactive). Also, in assay [13], the binding (% of control) was 109% (inactive). Further, in assay [14], the efflux inhibition (fraction of control) is 0.28 (inactive). The differentiation response in [16] is -11.9% (inactive).

On to `COc1ccc(CCN2C(=O)CSC2c2ccc(OC)c(OC)c2)cc1OC` (stereo not given), for which the percent of DMSO control GFP in assay [1] is 102% (inactive). Further, the GFP response vs DMSO is 118% (inactive) in assay [2] and 104% (inactive) in assay [4]. In [3], the percent response of DMSO control was 87.2% (inactive). Further, the GFP response, % of DMSO in assay [5] was 95.7% (inactive). For the same compound, in [6], the double positive events was determined as 63.2%. Besides, the vesicle binding response in assay [6] was 184% (inactive). Further, the inhibition was 9.13% (inactive) in assay [7], 8.66% (inactive) in [11] and 1% (inactive) in assay [15]. Moreover, the superoxide response (% of plate) in assay [8] is 104% (inactive). Moreover, the aptamer binding inhibition in assay [9] was 2% (inactive). The response was -12.9% (inactive) in [10] and -1.47% (inactive) in assay [12]. Besides, the binding (% of control) in assay [13] was 100% (inactive). Also, the efflux inhibition (fraction of control) in assay [14] was 0.05 (inactive). Also, the differentiation response in assay [16] is 21.6% (inactive).

For `COc1cc(-c2nnc(-c3cccs3)o2)cc(OC)c1OC`, the percent of DMSO control GFP in assay [1] was 102% (inactive). Further, the GFP response vs DMSO in [2] was 106% (inactive); in assay [4], 103% (inactive). Besides, the percent response of DMSO control in [3] was 99.7% (inactive). Also, in assay [5], the GFP response, % of DMSO was 86.3% (inactive). In addition, in assay [6], the double positive events amounted to 61.1%. Also, in assay [6], the vesicle binding response is 98.4% (inactive). Moreover, the inhibition in assay [7] was -1.09% (inactive); in assay [11] it was 5.76% (inactive); in assay [15] it was 29% (inactive). Moreover, in [8], the superoxide response (% of plate) was 99.2% (inactive). The aptamer binding inhibition in assay [9] was 3% (inactive). Besides, the response in [10] was -28% (inactive); in assay [12] it was 33.5% (active). For the same compound, in assay [13], the binding (% of control) is 101% (inactive). In addition, the efflux inhibition (fraction of control) in [14] is 0.15 (inactive). The differentiation response in [16] is -1.65% (inactive).

Consider `COc1ccc(C(CC(=O)N2CCOCC2)C(C)C)cc1` (stereo not given), for which, in assay [1], the percent of DMSO control GFP is 100% (inactive). For the same compound, the GFP response vs DMSO in assay [2] is 99.6% (inactive); in assay [4] it was 118% (inactive). Moreover, the percent response of DMSO control in assay [3] was 101% (inactive). Moreover, the GFP response, % of DMSO in assay [5] is 106% (inactive). In addition, the double positive events in assay [6] worked out at 55.7%. In assay [6], the vesicle binding response was 56.1% (inactive). Also, the inhibition in [7] was 2.3% (inactive); in assay [11], -2.4% (inactive); in assay [15] it was 7% (inactive). Further, the superoxide response (% of plate) in [8] was 77.9% (inactive). Also, the aptamer binding inhibition in assay [9] was 3% (inactive). In addition, the response is -9.06% (inactive) in assay [10] and 1.44% (inactive) in assay [12]. The binding (% of control) in assay [13] was 95.3% (inactive). Besides, in [14], the efflux inhibition (fraction of control) is -0.06 (inactive). Also, in assay [16], the differentiation response is -18.4% (inactive).

Source of the values: PubChem BioAssay.
